Experimental data published in PubChem BioAssay (NCI).
This is part of a sample that, as a whole, favours compounds with a hit. Of some 83,000 tested, about 20% had one in any assay.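 Cell lines were cultured in 96-well plates, exposed to a single compound concentration, and assessed for percent growth 48 hours later.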 A number with no mark means an inactive call. Active and inactive are the calls of the source. How the source made its calls: active means growth percent below 10; inactive means the rest.

test system: HL-60(TB) leukemia; experiment: NCI-60 one-dose screen, 48 h (100 = growth as untreated, 0 = no growth, -100 = all killed); conditions: 10 µM unless noted

Row | SMILES | growth
1 | CC1=C2[C@@H](CC1)[C@]1(C)O[C@@](c3ccccc3)(C[C@H]1OC(=O)CO)[C@H]2OC(=O)/C=C/c1ccccc1 | 88.5%
2 | CCOC(=O)CC[C@H](NC(=O)c1ccc(N(C)Cc2cnc3nc(N)nc(N)c3n2)c2ccccc12)C(=O)OCC | 20.7%
3 | CN(C)c1ccc(/C=N\NC(=O)c2ccc3nc(-c4ccc(Cl)cc4)[nH]c3c2)cc1 | 37.4%
4 | O=C(Nc1nc(-c2ccc(Cl)cc2)nc2c1sc(=S)n2-c1ccccc1)C(F)(F)F | 69.2%
5 | NS(=O)(=O)c1ccc(CCN2C(=O)c3cc(Cl)c(Cl)cc3C2=O)cc1 | 86.5%
6 | Fc1ccccc1-c1cnn2cc(-c3ccccc3)cnc12 | 98.6%
7 | CCOC(=O)c1sc(NC(=O)COc2cccc(/C=C3\CCc4cc(OC)ccc4C3=O)c2)nc1C | -52.9% (active)
8 | NS(=O)(=O)c1ccc(-n2nc(-c3ccccc3)ccc2=O)cc1 | 89.9%
9 | CCN(CC)C(=O)CCCCCn1c2ccccc2c2c3c(c4c5ccccc5[nH]c4c21)C(=O)N(O)C3=O | 21.8%
10 | CCOC(=O)C(O)C(O)(c1ccccc1)c1ccccc1 (centres undefined) | 91.1%
11 | C#C[C@@]1(O)[C@@H](CO)O[C@@H](n2cc(C(F)(F)F)c3c(N)ncnc32)[C@@H]1O | -37.6% (active)
12 | COc1cccc(C(=O)Nc2ccc(CN3CCc4nc5cc(OC)c(OC)cc5cc43)cc2)c1 | 60%
13 | CCN(CC)CCCOCCCNc1cc(OC)cc2cccnc12 | 107%
14 | O=C(/C=C/c1ccc(F)cc1)c1ccc(NC(=O)N2CCN(c3cc4c(cc3F)c(=O)c(C(=O)O)cn4C3CC3)CC2)cc1 | 98.1%
15 | CS(=O)(=O)c1ccc(Nc2nc(N[C@H]3CCCC[C@H]3N)nc3cc[nH]c(=O)c23)cc1 | -16.9% (active)
16 | CN1CCCCC1CCN1c2ccccc2Sc2ccc(Br)cc21 (centres undefined) | 34.9%
17 | CC(=O)N/C(=C1/OC(C(O)C(O)C(O)CO)CN1C)[P+](c1ccccc1)(c1ccccc1)c1ccccc1 (centres undefined) | 97.9%
18 | CC[C@H](Nc1cc(C)nc(N)n1)c1nc2cccc(NCc3ccc(C(=O)NO)cc3)c2c(=O)n1-c1ccccc1 | 2.35% (active)
19 | COc1cc2c(=O)n(CCN)c3c4cc5c(cc4ccc3c2cc1OC)OCO5 | -64.9% (active)
20 | CC(C)[N+]1(C)C2CC[C@@H]1CC(OC(=O)C(CO)c1ccccc1)C2 (some centres undefined) | 107%
21 | O=C1C[C@H](Sc2nc(-c3ccc(F)cc3)cc(C(F)(F)F)n2)[C@H]2CO[C@@H]1O2 | 46.9%
22 | COc1ccc(/C=C2\COc3ccc(O)cc3C2=O)cc1 | -33.1% (active)
23 | COc1ccc2c(c1)C/C(=C\c1cc(-c3ccc4c(c3)OCO4)n[nH]1)C2=O | 88.3%
24 | COC(=O)c1c2c(n3ccc(C)cc13)C(=O)c1ccccc1C2=O | 57.6%
